“And” between values parts separate entries of the source, which are not always exact repeats. Identical values can stand only once. Where a structure was tested more than once in an assay, its records may differ in their call. The source made the active and inactive calls. The calls were made as follows: active = hit-call score of the fitted dose curve at least 0.9, where 1 is the maximum; inactive = score below 0.9.

Read-out in this assay: Plasminogen activator inhibitor-1 (PAI1), SERPINE1 (gene 5054)
Put plainly: BSK_hDFCGF_PAI1: BioMAP Diversity Plus: hDFCGF Assay for Plasminogen activator inhibitor-1 (PAI1) Biomarker Activity (AID 2283066). The following applies: primary human foreskin fibroblasts; actives raise or lower the signal. As to the method:
BSK_hDFCGF is a cell-based, multiplexed-readout assay that uses foreskin fibroblast, a human skin primary cell, with measurements taken at 24 hours after chemical dosing in a 96-well plate.BSK_hDFCGF_PAI1 is an assay component measured in the BSK_hDFCGF assay. It measures PAI-1 antibody related to regulation of gene expression using ELISA technology.Data from the assay component BSK_hDFCGF_PAI1 was analyzed into 1 assay endpoint. This assay endpoint, BSK_hDFCGF_PAI1, was analyzed with bidirectional fitting relative to DMSO as the negative control and baseline of activity. Using a type of binding reporter, gain or loss-of-signal activity can be used to understand changes in the signaling as they relate to the gene SERPINE1. Furthermore, this assay endpoint can be referred to as a primary readout, because this assay has produced multiple assay endpoints where this one serves a signaling function. To generalize the intended target to other relatable targets, this assay endpoint is annotated to the cytokine intended target family, where the subfamily is plasmogen activator inhibitor.
The levels of cell surface (or secreted, indicated by the prefix "s") biomarker endpoints were measured by ELISA. Overt cytotoxicity to cells in confluent adherent cultures (all systems other than the BT system) was assessed by measuring total protein levels using sulforhodamine B (SRB) staining in parallel cultures at the time of biomarker measurements, indicated as SRB endpoints. For proliferation assays for adherent cell types, individual cell types are cultured at sub-confluence and relative cell numbers quantified by SRB staining at time points optimized for each system (48 h: 3C and CASM3C systems; 72 h: BT and HDF3CGF systems; 96 h: SAg system). SRB was performed by staining cells with 0.1% SRB after fixation with 10% TCA and reading wells at 560 nm.Viability and proliferation of PBMC (T cells) was quantified by Alamar Blue reduction for the SAg and BT systems. For PBMC viability (referred to as PBMC Cytotoxicity within the assay endpoint names), cells were plated (75,000/well in a 96-well plate) and then chemical samples added for 1 h before addition of activators, SEB and TSST-1 (20 ng/mL final concentration each). Cells were incubated for 90 h. Then, Alamar Blue (20 uL/well) (Invitrogen, Cat DAL1100) was added for 6 h, and the plates were read with a fluorescence microplate reader at 546/580 nm (excitation/emission). For PBMC proliferation, cells were plated and activated as above but incubated for only 16 h prior to addition of Alamar Blue. Plates were read after 6 h.
As to `CC(C)(C)c1ccc(O)c(C(C)(C)C)c1`, the half-maximal activity concentration (AC50) is 10.3 µM (active).

Consider `COCC(C)O` (stereo not given), for which the result was inactive.

With `CCC(=C(c1ccc(O)cc1)c1ccc(OCCN(C)C)cc1)c1ccccc1`, the AC50 is 7.53 µM (active).

For the molecule `CCOC(=O)CC(O)(CC(=O)OCC)C(=O)OCC`, the outcome was inactive.

`c1ccc2cc3c(ccc4ccccc43)cc2c1`: the outcome was inactive.

`c1ccc2c(c1)ccc1ccccc12`: the result was inactive.

With `CCC(C)(C)C1CCC(O)CC1` (stereo not given), the outcome was inactive.

Turning to `COc1ccc([N+](=O)[O-])cc1N`, the outcome was inactive.

On to `CCCCC(CC)COC(=O)CCCCC(=O)OCC(CC)CCCC` (stereo not given), for which the outcome was inactive.

`CCCCCCCCC(=O)O`: the result was inactive.

`OCCC(F)(F)C(F)(F)C(F)(F)C(F)(F)C(F)(F)C(F)(F)C(F)(F)C(F)(F)F`: the outcome was inactive and the AC50 was 12.8 µM (active).

For the molecule `C[C@@H]1C[C@H]2[C@@H]3CCC4=CC(=O)C=C[C@]4(C)[C@@]3(F)[C@@H](O)C[C@]2(C)[C@@]1(O)C(=O)COP(=O)(O)O`, the result was inactive.

Turning to `CC#C[C@]1(O)CC[C@H]2[C@@H]3CCC4=CC(=O)CCC4=C3[C@@H](c3ccc(N(C)C)cc3)C[C@@]21C`, the AC50 is 11.2 µM (active).

With `O=C(O)Cc1cc(I)c(Oc2cc(I)c(O)c(I)c2)c(I)c1`, the AC50 is 8.1 µM (active).

As to `ClC1=C(Cl)C(Cl)(Cl)C(Cl)=C1Cl`, the AC50 was 8.9 µM (active).

As for `OC1CCC(C2CCCCC2)CC1` (stereo not given), the result was inactive.

For `CCCCCCC(=O)O`, the outcome was inactive.

`NC(=O)N1C(=O)C(C(=O)c2cc(Cl)cs2)c2cc(F)c(Cl)cc21` (stereo not given): the AC50 was 1.71 µM (active).

As to `Cc1cc(C)c(O)c(C)c1`, the result was inactive.

On to `Nc1cccc2c(N)cccc12`, for which the outcome was inactive.

As to `CC(C)CCCCCCOC(=O)CCCCC(=O)OCCCCCCC(C)C`, the result was inactive.

Take `CCCCCCCC(=O)O`: the result was inactive.

In the case of `CN1CCC[C@H]1c1cccnc1`, the outcome was inactive.

As to `Oc1cc2ccccc2c2ccccc12`, the half-maximal activity concentration (AC50) is 2.4 µM (active).

On to `OCCC(F)(F)C(F)(F)C(F)(F)C(F)(F)C(F)(F)C(F)(F)F`, for which the result was inactive; the AC50 is 53.5 µM (active) and 55.3 µM (active).

As for `c1ccc2c(c1)Cc1ccccc1-2`, the outcome was inactive.

Turning to `O=c1c(-c2ccc(O)cc2)coc2cc(O)ccc12`, the result was inactive.

For `CCCOc1sc(C(=O)N2CCC(c3cc(CN)ccc3F)CC2)c(C)c1Br`, the AC50 was 6.22 µM (active).

As for `FC(F)(I)C(F)(F)C(F)(F)C(F)(F)C(F)(F)C(F)(F)I`, the AC50 was 5.44 µM (active) [middle of 5 runs].

As for `CCCOC(=O)c1ccc(O)cc1`, the result was inactive.

In the case of `NC(=O)N(O)[C@@H]1C=C[C@H](Oc2cccc(Oc3ccc(F)cc3)c2)C1`, the outcome was inactive.

`O=[N+]([O-])c1ccc(O)cc1`: the outcome was inactive.

`CC[C@H](c1ccc(O)cc1)[C@@H](CC)c1ccc(O)cc1`: the AC50 was 25 µM (active).

Consider `O=C(O)c1ccccc1C(c1ccc(O)cc1)c1ccc(O)cc1`, for which the outcome was inactive.

In the case of `CC1=C(/C=C/C(C)=C/C=C/C(C)=C/C(=O)O)C(C)(C)CCC1`, the half-maximal activity concentration (AC50) was 20 µM (active).

With `CC(C)(C)c1cccc(C(C)(C)C)c1O`, the AC50 is 36.6 µM (active).

For `Cc1cc(CCN2CCN(c3nsc4ccccc34)CC2)cc2c1NC(=O)CC2(C)C`, the AC50 was 14.6 µM (active).

Take `Oc1cccc(O)c1`: the result was inactive.

The values above are taken from PubChem BioAssay (EPA / NIEHS).
